# Activity calls are given as the source filed them.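 Rule for the calls: active = high combined rank on largest and smallest cell-count-weighted shift across three tests, rank score above 45, floors 50 and 25 (some results past the limit were not filed as active); inactive = the rest.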
# Experiment: LNCaP granularity increase inducers, single-point recheck – cell-based, side scatter shift, flow cytometry, confirmation (AID 1069);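 note: LNCaP human prostate cancer cells in low-serum medium with charcoal-stripped FBS; percent of cells with raised granularity gated so DMSO controls show 10%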
# Conditions: LNCaP differentiation, 4 d, at 100 µM, stronger effect = higher value
row,Compound,side scatter shift
1,COc1ccc(N2CCN(CCCNC(=O)c3cc4sccc4n3C)CC2)cc1,51.6% (active)
2,Cn1c(=O)cc(OCC(=O)NCCCN2CCN(c3ccccc3F)CC2)c2ccccc21,66.5% (active)
3,Cc1cc(NC(=O)c2noc3c2CCc2ccccc2-3)n(-c2ccccc2)n1,21.9% (inactive)
4,COc1ccc(N2CCN(CCCNC(=O)CC3Oc4ccc(C)cc4NC3=O)CC2)cc1 (stereo not given),50% (active)
5,COC(=O)c1cc2oc3ccccc3c2n1CC(=O)Nc1ccccc1OC,18.9% (inactive)
6,CCc1ccc(-c2nc(CN3CCC(C(=O)NCc4ccccc4OC)CC3)c(C)o2)cc1,12.2% (inactive)
7,COc1ccc(CCn2c(=N)c(C(=O)NCc3ccco3)cc3c(=O)n4ccccc4nc32)cc1,59.4% (inactive)
8,CCOc1cccc2cc(-c3cn4cc(C)ccc4n3)c(=O)oc12,43.1% (active)
9,O=C(CN1CCC(n2nnc3cc(F)ccc32)CC1)Nc1ccc2c(c1)CCC2,6.2% (inactive)
10,Cc1nn(Cc2ccc(F)cc2)c(C)c1NC(=O)c1cc(-c2ccc3c(c2)OCO3)on1,4.8% (inactive)
11,Cc1oc(-c2ccc(Cl)cc2)nc1CN1CCCC(C(=O)NCc2cccnc2)C1 (stereo not given),25% (inactive)
12,CCOC(=O)C1=C(C)Nc2nc(SC)nn2C1c1ccc(C(=O)OC)cc1 (stereo not given),7.7% (inactive)
13,COC(=O)c1ccccc1NC(=O)CN1CCC(n2nnc3cc(F)ccc32)CC1,25.9% (inactive)
14,CN(C)c1ccc(CNC2CC(C)(C)NC(C)(C)C2)cc1,49.2% (active)
15,Cc1sc(CO)c(Sc2ccccc2)c1C(=O)O,3.4% (inactive)

# — PubChem BioAssay AID1069 (NMMLSC, 2008)
